From PubChem BioAssay (NCI) come the findings set out here.

Structures are written as SMILES. “And” between values parts separate entries of the source, which are not always exact repeats. Equal values may be shown once. About 83,000 compounds went through this panel and 20% of them were active in at least one assay; those are over-represented in the sample as a whole.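 A percent growth of 40 corresponds to 60% growth inhibition; 0 means no net growth; -100 means all cells died. Active threshold: below 10.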 The source made the active and inactive calls.

Among the test systems are NCI-H23 lung; NCI-H226 lung; NCI-H322M lung; HOP-62 NSCLC; NCI-H460 lung; HOP-92 NSCLC; NCI-H522 lung; A549/ATCC NSCLC; 786-0 renal; COLO 205 colon; DU-145 prostate; K-562 leukemia; MALME-3M melanoma; MDA-MB-231 breast; RXF 393 renal; SF-268 CNS; SF-295 CNS; SF-539 CNS; UACC-257 melanoma; M14 melanoma.
Holding throughout (test): NCI-60 one-dose screen, 48 h (100 = growth as untreated, 0 = no growth, -100 = all killed)
Common to all, as to conditions: 10 µM unless noted

As for `Clc1ccc(CNc2ccc3nc(CCC4CCCCC4)[nH]c3c2)cc1`, the growth was 66.4% (inactive) in the test with NCI-H23 lung; 71.4% (inactive) in the test with NCI-H226 lung; 87.9% (inactive) in the test on NCI-H322M lung; 79% (inactive) in the test on HOP-62 NSCLC; 60.6% (inactive) with NCI-H460 lung; 28.8% (inactive) with HOP-92 NSCLC. Also, the growth in the test with NCI-H522 lung is 54.8% (inactive); with A549/ATCC NSCLC, 59.8% (inactive); with 786-0 renal, 58.9% (inactive); in the test on COLO 205 colon, -63.3% (active); in the test on DU-145 prostate, 83.5% (inactive); in the test on K-562 leukemia it was 6.84% (active). In addition, the growth was 31.4% (inactive) in the test with MALME-3M melanoma; 62.8% (inactive) with MDA-MB-231 breast; 52% (inactive) with RXF 393 renal; 79% (inactive) with SF-268 CNS; 73.4% (inactive) in the test with SF-295 CNS; 69.6% (inactive) in the test with SF-539 CNS. For the same compound, the growth in the test on UACC-257 melanoma was 71.4% (inactive); with M14 melanoma, 45% (inactive).

As to `NC(=O)c1c(NC(=O)/C=C/c2cccs2)sc2c1CCC(=O)C2`, the growth in the test on NCI-H23 lung was 17.4% (inactive); with NCI-H226 lung, 68.5% (inactive); with NCI-H322M lung, 101% (inactive); with HOP-62 NSCLC, 87.3% (inactive); in the test on NCI-H460 lung, 58% (inactive); with HOP-92 NSCLC it was 42.4% (inactive). For the same compound, the growth was -4.08% (active) with NCI-H522 lung; 74.9% (inactive) in the test with A549/ATCC NSCLC; 70.2% (inactive) in the test on 786-0 renal; 55.5% (inactive) with COLO 205 colon; 81.6% (inactive) in the test with DU-145 prostate; 14.3% (inactive) in the test on K-562 leukemia. The growth in the test with MALME-3M melanoma is 75.1% (inactive); with MDA-MB-231 breast, 24.6% (inactive); in the test with RXF 393 renal, 26.9% (inactive); with SF-268 CNS, 22.5% (inactive); in the test on SF-295 CNS, 80.9% (inactive); in the test on SF-539 CNS, 16.3% (inactive). Moreover, the growth in the test on UACC-257 melanoma is 70.7% (inactive); in the test with M14 melanoma, 24.8% (inactive).

On to `COc1ccc(-c2ccccc2)cc1-c1c(Nc2cc(Cl)cc(Cl)c2O)c(=O)c1=O`, for which the growth in the test with NCI-H23 lung was 2.65% (active); in the test with NCI-H226 lung it was 19.3% (inactive); in the test on NCI-H322M lung, 11.3% (inactive); in the test on HOP-62 NSCLC, 2.04% (active); with NCI-H460 lung, 7.61% (active); with HOP-92 NSCLC, -24.5% (active). The growth in the test on NCI-H522 lung was -19.6% (active); in the test with A549/ATCC NSCLC, 8.72% (active); with 786-0 renal, 17.3% (inactive); in the test on COLO 205 colon, 48.1% (inactive); in the test on DU-145 prostate, 20.5% (inactive); in the test with K-562 leukemia it was 13.5% (inactive). Further, the growth in the test on MALME-3M melanoma was -19.4% (active); with MDA-MB-231 breast, 15% (inactive); in the test on RXF 393 renal it was -13% (active); in the test on SF-268 CNS, 18.3% (inactive); in the test on SF-295 CNS, -6.58% (active); in the test on SF-539 CNS, 12.7% (inactive). Besides, the results for the growth in the test with UACC-257 melanoma and in the test with M14 melanoma were 2.86% (active) and 24.6% (inactive), respectively.

For `COc1ccc(-c2cc(-c3cc(OC)c(OC)c(OC)c3)c(C#N)c(=O)n2CCCCC(=O)O)cc1`, the growth in the test with NCI-H23 lung is 96.7% (inactive); in the test with NCI-H226 lung, 104% (inactive); in the test with NCI-H322M lung it was 98.4% (inactive); with HOP-62 NSCLC it was 96.8% (inactive); with NCI-H460 lung, 96% (inactive); in the test on HOP-92 NSCLC, 93.6% (inactive). Also, the growth in the test on NCI-H522 lung is 87.3% (inactive); in the test with A549/ATCC NSCLC it was 93.9% (inactive); in the test with 786-0 renal, 97.5% (inactive); with COLO 205 colon it was 115% (inactive); in the test with DU-145 prostate it was 98.2% (inactive); in the test with K-562 leukemia, 88% (inactive). Moreover, the growth in the test with MALME-3M melanoma was 114% (inactive); with MDA-MB-231 breast, 81.6% (inactive); with RXF 393 renal, 99.2% (inactive); in the test with SF-268 CNS, 86.9% (inactive); with SF-295 CNS, 95% (inactive); in the test with SF-539 CNS, 94.4% (inactive). For the same compound, the growth was 103% (inactive) in the test on UACC-257 melanoma and 98% (inactive) in the test on M14 melanoma.

On to `CC(Sc1ccccc1)C(=O)O` (stereo not given), for which the growth in the test on NCI-H23 lung was 96% (inactive); with NCI-H226 lung it was 99.3% (inactive); with NCI-H322M lung, 109% (inactive); with HOP-62 NSCLC, 83.4% (inactive); in the test on NCI-H460 lung it was 111% (inactive); with HOP-92 NSCLC, 97% (inactive). The growth with NCI-H522 lung is 102% (inactive); with A549/ATCC NSCLC it was 99.3% (inactive); in the test on 786-0 renal, 118% (inactive); with COLO 205 colon it was 143% (inactive); in the test on DU-145 prostate it was 107% (inactive); in the test with K-562 leukemia, 152% (inactive). Further, the growth in the test with MALME-3M melanoma was 67.5% (inactive); in the test on MDA-MB-231 breast it was 93.2% (inactive); with RXF 393 renal, 94.2% (inactive); in the test on SF-268 CNS it was 105% (inactive); in the test with SF-295 CNS it was 91.8% (inactive); in the test on SF-539 CNS, 103% (inactive). Further, the growth in the test on UACC-257 melanoma was 103% (inactive); in the test on M14 melanoma, 95.2% (inactive).

In the case of `O=[N+]([O-])c1ccc(S(=O)Cc2ccccc2)c([N+](=O)[O-])c1` (stereo not given), the growth is 71.8% (inactive) and 82.7% (inactive) in the test on NCI-H23 lung; 24.9% (inactive) in the test on NCI-H226 lung; 99.5% (inactive) in the test with NCI-H322M lung; 109% (inactive) and 47.2% (inactive) with HOP-62 NSCLC; 99.8% (inactive) and 103% (inactive) in the test with NCI-H460 lung; 56.6% (inactive) and 7.51% (active) in the test on HOP-92 NSCLC. In addition, the growth is -98.3% (active) and -79% (active) with NCI-H522 lung; 83.2% (inactive) and 40.6% (inactive) in the test on A549/ATCC NSCLC; 84.2% (inactive) and 51.2% (inactive) in the test with 786-0 renal; -98.2% (active) and -92.3% (active) in the test on COLO 205 colon; 79.3% (inactive) and 70.5% (inactive) in the test with DU-145 prostate; 25.9% (inactive) in the test with K-562 leukemia. The growth was -61.7% (active) and -33.4% (active) in the test with MALME-3M melanoma; 74.6% (inactive) and 82.1% (inactive) with MDA-MB-231 breast; -36.6% (active) and -28.2% (active) with RXF 393 renal; 86.6% (inactive) and 88.5% (inactive) with SF-268 CNS; 95.9% (inactive) in the test on SF-295 CNS; 90.7% (inactive) and 46.3% (inactive) in the test with SF-539 CNS. In addition, the growth in the test on UACC-257 melanoma is 37% (inactive) and 69.3% (inactive); in the test on M14 melanoma, 55.8% (inactive) and 31.7% (inactive).

As to `O=Nc1c(O)ccc2ccccc12`, the growth with NCI-H23 lung is 89.7% (inactive); in the test on NCI-H226 lung, 93.2% (inactive) and 97.4% (inactive); with NCI-H322M lung it was 97.1% (inactive); in the test on HOP-62 NSCLC, 117% (inactive) and 101% (inactive); with NCI-H460 lung, 96.4% (inactive) and 106% (inactive); with HOP-92 NSCLC, 66% (inactive) and 87.1% (inactive). Besides, the growth in the test on NCI-H522 lung is 41.8% (inactive) and 86.2% (inactive); in the test with A549/ATCC NSCLC, 72.2% (inactive) and 100% (inactive); with 786-0 renal, 92.1% (inactive) and 104% (inactive); in the test with COLO 205 colon, 71.1% (inactive) and 110% (inactive); in the test with DU-145 prostate, 83.9% (inactive) and 113% (inactive); in the test with K-562 leukemia, 51% (inactive) and 87.7% (inactive). The growth with MALME-3M melanoma was 33.3% (inactive) and 122% (inactive); in the test on MDA-MB-231 breast, 57.4% (inactive) and 62.7% (inactive); in the test with RXF 393 renal it was 80.5% (inactive) and 102% (inactive); in the test on SF-268 CNS, 49.6% (inactive) and 103% (inactive); in the test with SF-295 CNS, 91.3% (inactive) and 109% (inactive); in the test on SF-539 CNS, 94.9% (inactive) and 104% (inactive). Further, the growth in the test on UACC-257 melanoma is -51.3% (active) and 80.8% (inactive); in the test with M14 melanoma, 49.6% (inactive) and 104% (inactive).
